Source: PubChem (several laboratories)
PHOSPHO1 block – blocks human PHOSPHO1 phosphatase activity. Q8TCT1. recombinant PHOSPHO1, absorbance phosphatase assay. inhibition, % at 13.3 µM. 290,000 tested, 1.1% active; in the data active means inhibition above about 60%
Target sequence (Q8TCT1 whole entry, looked up): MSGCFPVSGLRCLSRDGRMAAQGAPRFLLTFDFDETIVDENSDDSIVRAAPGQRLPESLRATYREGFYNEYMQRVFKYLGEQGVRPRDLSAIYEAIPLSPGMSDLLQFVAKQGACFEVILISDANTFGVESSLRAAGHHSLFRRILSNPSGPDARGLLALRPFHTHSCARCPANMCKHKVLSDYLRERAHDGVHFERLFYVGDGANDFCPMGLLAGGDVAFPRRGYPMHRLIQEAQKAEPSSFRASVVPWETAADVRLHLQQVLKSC
A3A deaminase – blocks human APOBEC3A ssDNA deamination; AID 493011; recombinant A3A, FAM/TAMRA ssDNA deamination fluorescence; P31941; 330,000 tested, 0.41% active; inhibition, % at 20 µM;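 active means at least 40% inhibition at 20 µM here, with at most 30% in a related deaminase screen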
Target sequence (P31941 whole entry, looked up): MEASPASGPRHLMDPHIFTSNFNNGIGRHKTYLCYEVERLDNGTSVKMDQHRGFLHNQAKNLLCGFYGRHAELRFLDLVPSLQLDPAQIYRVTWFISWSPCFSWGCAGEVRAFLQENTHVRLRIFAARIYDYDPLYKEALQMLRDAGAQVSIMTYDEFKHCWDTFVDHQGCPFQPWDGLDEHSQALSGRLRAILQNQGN
rCAG binder – r(CAG) repeat RNA binding; TO-PRO-1 dye displacement fluorescence; inhibition, % at 3 µM; 370,000 tested, 1.3% active;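 active means inhibition above the plate cutoff, the mean of all test compounds on that plate plus 3 SD, cut at about 35% in these data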;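 further: higher means more dye released from RNA so lower well fluorescence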
A3G deaminase – inhibitors of human APOBEC3G DNA deaminase | recombinant A3G, ssDNA deamination FAM/TAMRA fluorescence | AID 493012 | 330,000 tested, 0.28% active | inhibition, % at 20 µM | Q9HC16;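 active means inhibition of at least 40% at 20 µM, with no more than 30% in the related APOBEC3A deaminase screen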
ALR inh – blocks human ALR sulfhydryl oxidase activity. 290,000 tested, 3.8% active. AID 485317. purified ALR, DTT oxidation, H2O2 HRP-luminol luminescence. inhibition, % (concentration not given with the values);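 active means mean replicate inhibition above about 79%, with every replicate also reaching it, limit read from the data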
Target sequence (P55789 whole entry, looked up): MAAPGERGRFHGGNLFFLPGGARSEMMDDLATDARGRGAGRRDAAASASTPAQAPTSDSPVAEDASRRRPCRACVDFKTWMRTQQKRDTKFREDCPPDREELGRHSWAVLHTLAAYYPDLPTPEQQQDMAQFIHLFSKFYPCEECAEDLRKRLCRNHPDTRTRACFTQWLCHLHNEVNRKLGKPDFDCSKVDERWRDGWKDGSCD
aDG glyco up – alpha-DG glycosylation activation; Pro5-aDG cells, alpha-DG glycosylation AlphaScreen (IIH6); 0% Pro5, 100% B10-LARGE cell signal; activation, % at 10 µM; 360,000 tested, 0.22% active;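 active means activation of at least 8% versus controls, or a plate z-score of at least 8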;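 further: Pro5 are CHO cells carrying HIG-tagged alpha-DG that lacks glycosylation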
Each line names hits and unclear results; the compound was inactive in the other large screens. The list is not random: actives were taken first. Their share in the collection is about 5.4%.

COc1ccc(NC(=O)OC[C@@H]2CSCCS(=O)(=O)N2)cc1	none (no result: PHOSPHO1 block, A3A deaminase, A3G deaminase, ALR inh, aDG glyco up)
C=CCN(C(=O)[C@@H](C1CC1)[C@@H](O)c1ccc2ccccc2c1)c1ccccc1	none (no result: PHOSPHO1 block, A3A deaminase, A3G deaminase, ALR inh, aDG glyco up)
O=[N+]([O-])c1ccccc1/C=C/C=N/n1c(-c2ccccc2)n[nH]c1=S	ALR inh inconclusive
Cc1cc(C)n2nc(C(=O)N3CCN(c4ccc([N+](=O)[O-])cc4)CC3)nc2n1	ALR inh 97
COc1ccc(-c2nc(CSCC(=O)N3CCN(c4cccc(C)c4)C(C)C3)c(C)o2)cc1OC (centres undefined)	ALR inh 99
COCCCNc1nc(-c2ccc(Cl)cc2)nc2ccccc12	none
Cc1c(C(C)C)c(=O)n(-c2ccc(S(=O)(=O)NCc3ccccc3)cc2)n1C	aDG glyco up 8.4
NC(=O)C1CCN(c2nc3ccccc3nc2NS(=O)(=O)c2ccc(Br)cc2)CC1	none (no result: PHOSPHO1 block, ALR inh)
O=[N+]([O-])c1ccccc1S(=O)(=O)N1CCC(c2cn3ccccc3n2)CC1	none (no result: PHOSPHO1 block, A3A deaminase, A3G deaminase, ALR inh, aDG glyco up)
COc1ccc(C(=O)Nc2nc3ccccc3[nH]2)cc1OC	none
COc1ccc(NC2CCCN(C(=O)CCN3CCCC3=O)C2)cc1OC (centres undefined)	ALR inh 99
CC(C)COP(=O)(c1ccc(N(C)C)cc1)C(O)c1ccc(N(C)C)cc1 (centres undefined)	ALR inh 98
CN(C)c1ccc(C(=S)N2CCN(c3ccc([N+](=O)[O-])cc3)CC2)cc1	none
CCS(=O)(=O)N1Cc2ccccc2CC1C(=O)N1CCN(c2ccccc2)CC1 (centres undefined)	ALR inh 98
CCCCNC(=O)CCCCn1c(=S)[nH]c2c([nH]c3ccc(OC)cc32)c1=O	none (no result: ALR inh)
Cc1cccc(NC(=O)CSc2nc3sc(C)cc3c(=O)n2C)c1	none (no result: PHOSPHO1 block, A3A deaminase, A3G deaminase, ALR inh)
CC1CC(C)CN(C(=O)c2ccc(-c3ccc([N+](=O)[O-])cc3)o2)C1 (centres undefined)	ALR inh 89 (no result: PHOSPHO1 block)
COC(=O)C1CN(Cc2cn(CCOC(C)=O)nn2)CCS(=O)(=O)N1Cc1ccc(Cl)cc1 (centres undefined)	none (no result: PHOSPHO1 block, A3A deaminase, A3G deaminase, ALR inh, aDG glyco up)
Cc1ccc(C)c(-n2c(-c3ccc4c(c3)OCO4)n[nH]c2=S)c1	PHOSPHO1 block 96, ALR inh 83
O=C(O)c1ccccc1C(=O)Nc1cccc([N+](=O)[O-])c1	none
C[C@@H]1NS(=O)(=O)c2c(F)cccc2O[C@@H]1c1ccccc1	none (no result: PHOSPHO1 block, A3A deaminase, A3G deaminase, ALR inh, aDG glyco up)
Cc1ccc2nccc(C(=O)N3CCCC(Nc4ccc(C)c(C)c4)C3)c2c1 (centres undefined)	ALR inh 98.9
N#Cc1ccc2c(=O)n(-c3ccccc3)sc2c1	none (no result: PHOSPHO1 block, A3A deaminase, A3G deaminase, ALR inh)
COc1ccc(NC2CCCN(C(=O)CCCN3CCCCC3=O)C2)cc1 (centres undefined)	ALR inh 99
O=C(O)COc1ccccc1C=NNC(=O)c1ccccc1NS(=O)(=O)c1cccs1	none (no result: PHOSPHO1 block)
CCn1c(-c2ccccn2)nc2cc(S(=O)(=O)N(C)C)ccc21	ALR inh 99
CCCCCN(C(=O)Cc1c(C)n(CCCCC)c2ccccc12)c1ccc(Oc2cccnc2)c(C)c1	none (no result: PHOSPHO1 block, A3A deaminase, A3G deaminase, ALR inh, aDG glyco up)
Cn1c(COc2ccccc2)nnc1SCC(=O)Nc1ccc(OCc2ccccc2)cc1	none (no result: PHOSPHO1 block, A3A deaminase, A3G deaminase, ALR inh, aDG glyco up)
Clc1ccccc1C1Nc2cccc3cccc(c23)N1	none
C#CCN(Cc1ccco1)C(=O)c1nnc2c3ccccc3n(S(=O)(=O)c3ccc(C)cc3)c2n1	none (no result: PHOSPHO1 block, A3A deaminase, A3G deaminase, ALR inh, aDG glyco up)
COc1ccc(CCC(=O)N2CCCC(Nc3ccccc3)C2)cc1OC (centres undefined)	ALR inh 98
Cc1cc(SCC(=O)NC(=O)NCc2ccco2)nc2c(C)cccc12	none
CC1=NNC(=O)C1CCC(=O)N/N=C/c1c(Cl)cccc1Cl (centres undefined)	PHOSPHO1 block 65
O=C(CSc1nnc(-c2ccccc2)n1-c1ccc(Cl)cc1)NN=Cc1c[nH]c2ccccc12	none (no result: PHOSPHO1 block, A3A deaminase, A3G deaminase, ALR inh, aDG glyco up)
NC(=S)N/N=C/c1c[nH]c2ccc(OCc3ccccc3)cc12	ALR inh 99 (no result: rCAG binder)
CCNC(=S)NNC(=O)c1cc(-c2cccnc2)nc2ccccc12	ALR inh 88.0
Cc1ccc2c(c1)N(CCCC(=O)NCCCN1CCCCC1)C(=O)CO2	none
Nc1ccc(CNC(=O)OCC2c3ccccc3-c3ccccc32)cc1	none (no result: PHOSPHO1 block)
CC(C)CNC(=S)NNC(=O)c1ccc2c(c1)OCO2	PHOSPHO1 block 62
O=C(Nc1ccc(SC(F)F)cc1)c1ccccc1F	ALR inh 98.5
CC1CCCC/C1=N\NC(=S)Nc1cccnc1 (centres undefined)	ALR inh 98
O=C(CCc1ccncc1)N1CCCC(Nc2ccc(F)cc2)C1 (centres undefined)	none
Cc1cc(NC(=O)c2ccoc2C)ccc1Br	ALR inh 89.5 (no result: PHOSPHO1 block)
O=C(OC1CC2CCC(C1)[N+]21CCCC1)C(O)(c1ccccc1)c1ccccc1 (centres undefined)	none (no result: PHOSPHO1 block, A3A deaminase, A3G deaminase, ALR inh, aDG glyco up)
COc1ccc(NC2CCCN(C(=O)CCC3=NNC(=O)CC3)C2)cc1 (centres undefined)	ALR inh 87
Cc1c(N=Nc2c(-c3ccc([N+](=O)[O-])cc3)[nH]n(C(N)=S)c2=O)cccc1[N+](=O)[O-]	none (no result: A3A deaminase, A3G deaminase, ALR inh)
CCOC(=O)C1C(=O)CC(C)(O)C(C(=O)OCC)C1c1ccc(N(CC)CC)cc1 (centres undefined)	ALR inh 98.1
COc1cccc(Oc2cn[nH]c2-c2ccc(O)cc2O)c1	ALR inh 80.4
CC(=O)c1cccc(OCc2cc(C(=O)N3CCC(N4CCCCC4)CC3)no2)c1	PHOSPHO1 block 64.0
NNC(=O)c1cc(-c2ccccc2)sc1N	ALR inh 97.1
O=C(CSc1n[nH]c(-c2ccccc2)n1)NC(=O)NCc1ccco1	PHOSPHO1 block 88 (no result: A3A deaminase, A3G deaminase)
COCC1CCCCN1C(=O)c1cc(COc2ccc3ncccc3c2)on1 (centres undefined)	none
COC(=O)c1ccc(NC(=O)CSc2nnc(-c3cccnc3)o2)cc1	ALR inh 99 (no result: PHOSPHO1 block)
O=[N+]([O-])c1ccccc1N(S(=O)(=O)c1ccccc1)S(=O)(=O)c1ccccc1	none (no result: PHOSPHO1 block, A3A deaminase, A3G deaminase, ALR inh)
Cc1ccc(NS(=O)(=O)c2ccc3c(c2)NC(=O)CCS3)c(Br)c1	PHOSPHO1 block 65
CC(COc1ccc(C#N)cc1F)CN1CCC(C(O)(c2ccccc2)c2ccccc2)CC1 (centres undefined)	none (no result: PHOSPHO1 block, A3A deaminase, A3G deaminase, ALR inh, aDG glyco up)
Cc1[nH]c2ccccc2c1N=Nc1ccc(F)cc1	ALR inh 98.2
COc1ccccc1CNS(=O)(=O)c1ccc(F)cc1Br	none (no result: PHOSPHO1 block, A3A deaminase, A3G deaminase, ALR inh, aDG glyco up)
CCOC(=O)[C@]12CCCC=C1N(Cc1ccco1)C(=O)[C@H](CC(=O)NCCCCc1ccccc1)C2	none (no result: PHOSPHO1 block, A3A deaminase, A3G deaminase, ALR inh)
CCOC(=O)C1CCN(C(=O)c2ccc3c(c2)NC(=O)/C(=C\c2ccc(C)cc2)S3)CC1	PHOSPHO1 block 70
O=C(CSc1ccccc1)N1CCCC(Nc2ccccc2)C1 (centres undefined)	none
S=c1nc(-c2ccc(Cl)cc2)[nH][nH]1	none (no result: ALR inh)
CCOC(=O)[C@]12CCCC=C1N(Cc1ccc(OC)cc1)C(=O)[C@@H]2CC(=O)NCCc1ccccc1OC	none (no result: PHOSPHO1 block, A3A deaminase, A3G deaminase, ALR inh, aDG glyco up)
O=C(NCc1ccccc1)OCCN1C(=O)CCC12CCC(c1ccc(Cl)cc1)CC2 (centres undefined)	none (no result: PHOSPHO1 block, A3A deaminase, A3G deaminase, ALR inh, aDG glyco up)
CCOc1cc(/C=N/NC(=O)N/N=C/c2ccc(O)c(OCC)c2)ccc1O	ALR inh 99 (no result: PHOSPHO1 block, aDG glyco up)
Cc1cccc(CSc2nn3c(=O)c(C)nnc3s2)c1	ALR inh 98.7
c1ccc(-c2nc(-c3ccco3)cs2)nc1	ALR inh 98
